Drawing on PubChem BioAssay (NCI), this text covers growth for seven molecules.

Each structure is given as a SMILES string. The panel holds about 83,000 compounds, 20% with a hit somewhere; the sample as a whole holds those more often.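 Note: values are percent growth. 100 is the growth of untreated cells, values between 100 and 0 indicate rising inhibition; between -100 and 0 indicates cell death.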 Values without a mark were called inactive. The source made the active and inactive calls. The calls were made as follows: active = growth percent below 10; inactive = the rest.

Some test systems named below: DU-145 prostate; K-562 leukemia; MALME-3M melanoma; MDA-MB-231 breast; RXF 393 renal; SF-268 CNS; SF-295 CNS; SF-539 CNS; UACC-257 melanoma; M14 melanoma; HCT-15 colon; HT29 colon; SNB-75 CNS; SNB-19 CNS; U251 CNS; PC-3 prostate; SK-MEL-5 melanoma; UACC-62 melanoma; LOX IMVI melanoma; SK-MEL-28 melanoma.
Assay in all cases: NCI-60 one-dose screen, 48 h (100 = growth as untreated, 0 = no growth, -100 = all killed)
Details in all cases: 10 µM unless noted

For `COc1ccc(C2CC(c3cc(OC)c(OC)c(OC)c3)=NO2)cc1OCCCCOc1cc2c(cc1OC)C(=O)N1CCC[C@H]1C=N2` (stereo not given in full), the growth in the test with DU-145 prostate was 13.4%; in the test on K-562 leukemia, 34.8%; in the test with MALME-3M melanoma it was -43.1% (active); in the test on MDA-MB-231 breast it was 11.7%; in the test with RXF 393 renal, -67.1% (active); in the test with SF-268 CNS it was 16.7%. Moreover, the growth in the test on SF-295 CNS was 2.46% (active); in the test with SF-539 CNS it was -39% (active); with UACC-257 melanoma, 24.6%; in the test with M14 melanoma it was -16.2% (active); in the test with HCT-15 colon, 39.8%; in the test on HT29 colon, -13.9% (active). Besides, the growth in the test on SNB-75 CNS is -14.2% (active); with SNB-19 CNS it was 16.5%; with U251 CNS, 4.05% (active); with PC-3 prostate, 45.8%; in the test on SK-MEL-5 melanoma, -79.6% (active); in the test with UACC-62 melanoma it was -67.8% (active). In addition, the growth in the test with LOX IMVI melanoma was -39.7% (active); in the test with SK-MEL-28 melanoma it was -23.1% (active).

As to `COc1ccc(/C=C2\COc3ccc(O)cc3C2=O)cc1`, the growth is 111% in the test with DU-145 prostate; 24% with K-562 leukemia; 96.1% in the test on MALME-3M melanoma; 92.8% in the test with MDA-MB-231 breast; 115% in the test with RXF 393 renal; 99.4% in the test on SF-268 CNS. Moreover, the growth in the test with SF-295 CNS is 108%; in the test on SF-539 CNS, 102%; with UACC-257 melanoma, 106%; in the test on M14 melanoma, 90.8%; in the test on HCT-15 colon, 77.5%; in the test with HT29 colon, 80.1%. The growth in the test with SNB-75 CNS was 96.8%; with SNB-19 CNS, 96.7%; with U251 CNS it was 85.5%; in the test on PC-3 prostate it was 95.2%; in the test on SK-MEL-5 melanoma it was 99.3%; with UACC-62 melanoma it was 85.7%. Also, the growth in the test with LOX IMVI melanoma is 74.3%; in the test with SK-MEL-28 melanoma it was 102%.

Consider `COc1ccc(CCN(CC(=O)N(CC(N)=O)C2CCC[C@@H]2OCc2ccccc2)C(=O)CN(C(=O)CN(CCc2ccc(Cl)cc2)C(=O)CN(C(=O)CN(C)Cc2ccccc2F)[C@H](C)C2CCCCC2)[C@H](C)C2CCCCC2)cc1OC` (stereo not given in full), for which the growth is 43.7% in the test with DU-145 prostate; 10.4% with K-562 leukemia; 51.7% in the test with MALME-3M melanoma; 29.7% with MDA-MB-231 breast; -10% (active) in the test on RXF 393 renal; 26.5% in the test with SF-268 CNS. In addition, the growth was -0.412% (active) in the test on SF-295 CNS; 33.7% with SF-539 CNS; -5.66% (active) in the test on UACC-257 melanoma; 19.3% in the test with M14 melanoma; 33.7% in the test on HCT-15 colon; 0.386% (active) in the test on HT29 colon. The growth in the test on SNB-75 CNS is 53.5%; in the test with SNB-19 CNS, 33.9%; with U251 CNS, 21.5%; with PC-3 prostate, 15%; in the test with SK-MEL-5 melanoma, -41.8% (active); in the test with UACC-62 melanoma, 33.8%. Also, the growth in the test on LOX IMVI melanoma is -33% (active); in the test on SK-MEL-28 melanoma, 32.5%.

Take `CCOC(=O)C#Cc1c(C(=O)OCC)nnn1Cc1ccc(C(F)(F)F)cc1`: the growth in the test on DU-145 prostate was 60.5%; in the test on K-562 leukemia, 3.87% (active); in the test on MALME-3M melanoma it was 74.4%; in the test on MDA-MB-231 breast, 88.1%; in the test on RXF 393 renal it was -7.11% (active); with SF-268 CNS it was 86.6%. The growth in the test on SF-295 CNS was 94.8%; with SF-539 CNS it was 43.3%; in the test with UACC-257 melanoma, 74.2%; in the test with M14 melanoma, 30.5%; in the test on HCT-15 colon, -16.9% (active); with HT29 colon, 5.09% (active). Also, the growth in the test on SNB-75 CNS was 62.3%; in the test on SNB-19 CNS, 85.5%; with U251 CNS it was 93.7%; in the test on PC-3 prostate it was 64.5%; with SK-MEL-5 melanoma, 95.2%; with UACC-62 melanoma, 80%. Moreover, the results for the growth in the test on LOX IMVI melanoma and in the test on SK-MEL-28 melanoma were -68.3% (active) and 89.7%, respectively.

`C=C(C)[C@@H]1CC[C@]2(COC(C)=O)CC[C@]3(C)[C@H](CC[C@@H]4[C@@]5(C)CCCN(C(C)=O)C(C)(C)[C@@H]5CC[C@]43C)[C@@H]12`: the growth is 59.9% with DU-145 prostate; 0.971% (active) in the test on K-562 leukemia; 51% with MALME-3M melanoma; 45.2% with MDA-MB-231 breast; 64.1% in the test with RXF 393 renal; 90.9% with SF-268 CNS. Moreover, the growth in the test on SF-295 CNS is 104%; in the test on SF-539 CNS it was 81%; with UACC-257 melanoma, 60%; in the test with M14 melanoma, -65.9% (active); with HCT-15 colon it was 0.472% (active); with HT29 colon, -7.38% (active). Moreover, the growth in the test with SNB-75 CNS is 108%; in the test on SNB-19 CNS it was 84.6%; in the test on U251 CNS, 6.47% (active); with PC-3 prostate, 65.6%; with SK-MEL-5 melanoma it was 84.6%; in the test with UACC-62 melanoma it was -2.48% (active). In addition, the values for the growth with LOX IMVI melanoma and with SK-MEL-28 melanoma were -98% (active) and 96.6%, respectively.

Take `CN(C)c1ccc(/C=C(\C#N)c2cc3ccccc3[nH]2)cc1`: the growth with DU-145 prostate is 24.5%; in the test on K-562 leukemia, 14%; in the test with MALME-3M melanoma, 63.9%; in the test on MDA-MB-231 breast, 31.9%; with RXF 393 renal, 28.9%; in the test on SF-268 CNS, 39.8%. The growth was 8.98% (active) in the test on SF-295 CNS; 6.06% (active) in the test with SF-539 CNS; 57.1% in the test on UACC-257 melanoma; 9.05% (active) in the test with M14 melanoma; 23.6% in the test on HCT-15 colon; 5.51% (active) in the test on HT29 colon. The growth with SNB-75 CNS is 10.9%; in the test with SNB-19 CNS, 29.5%; in the test on U251 CNS, 17.4%; in the test on PC-3 prostate, 28.3%; in the test on SK-MEL-5 melanoma, 13%; with UACC-62 melanoma, 30.9%. Further, the growth with LOX IMVI melanoma was 27.6%; with SK-MEL-28 melanoma, 54.7%.

With `Cc1cccc2c1C[C@@]1(C2=O)C(c2ccc(C(C)(C)C)cc2)=NOS1=O` (stereo not given in full), the growth in the test on DU-145 prostate was 103%; with K-562 leukemia, 77.8%; with MALME-3M melanoma it was 93.3%; with MDA-MB-231 breast it was 86.1%; with RXF 393 renal it was 100%; in the test with SF-268 CNS, 94.7%. Moreover, the growth with SF-295 CNS is 99.2%; with SF-539 CNS, 108%; with UACC-257 melanoma, 95.8%; in the test on M14 melanoma it was 88.8%; in the test on HCT-15 colon, 72.1%; in the test on HT29 colon, 98.1%. In addition, the growth in the test on SNB-75 CNS was 101%; in the test on SNB-19 CNS it was 93.5%; with U251 CNS, 88.2%; in the test on PC-3 prostate it was 68.8%; in the test with SK-MEL-5 melanoma it was 90.3%; in the test with UACC-62 melanoma, 73.8%. Also, the growth in the test on LOX IMVI melanoma was 76.6%; in the test on SK-MEL-28 melanoma, 110%.
